Assay [1] concerns the target RAC-alpha serine/threonine-protein kinase (Homo sapiens) (UniProt P31749). The following applies: at 0.1 µM.
Assay [2] has the same target. Particulars: at 1 µM.
The target in assay [3] is RAC-beta serine/threonine-protein kinase (Homo sapiens) (UniProt P31751). The following applies: at 0.1 µM.
Assay [4] shares this target. The following applies: at 1 µM.
For assay [5], the target named is RAC-gamma serine/threonine-protein kinase (Homo sapiens) (UniProt Q9Y243). The following applies: at 0.1 µM.
Assay [6] has the same target. Particulars: at 1 µM.
For assay [7], the target named is G protein-coupled receptor kinase 6 (Homo sapiens) (UniProt P43250). Particulars: at 0.1 µM.
Assay [8] has the same target. Particulars: at 1 µM.
Assay [9] deals with T1, Rhodopsin kinase GRK7 (Homo sapiens) (UniProt Q8WTQ7).
T1 sequence (whole entry): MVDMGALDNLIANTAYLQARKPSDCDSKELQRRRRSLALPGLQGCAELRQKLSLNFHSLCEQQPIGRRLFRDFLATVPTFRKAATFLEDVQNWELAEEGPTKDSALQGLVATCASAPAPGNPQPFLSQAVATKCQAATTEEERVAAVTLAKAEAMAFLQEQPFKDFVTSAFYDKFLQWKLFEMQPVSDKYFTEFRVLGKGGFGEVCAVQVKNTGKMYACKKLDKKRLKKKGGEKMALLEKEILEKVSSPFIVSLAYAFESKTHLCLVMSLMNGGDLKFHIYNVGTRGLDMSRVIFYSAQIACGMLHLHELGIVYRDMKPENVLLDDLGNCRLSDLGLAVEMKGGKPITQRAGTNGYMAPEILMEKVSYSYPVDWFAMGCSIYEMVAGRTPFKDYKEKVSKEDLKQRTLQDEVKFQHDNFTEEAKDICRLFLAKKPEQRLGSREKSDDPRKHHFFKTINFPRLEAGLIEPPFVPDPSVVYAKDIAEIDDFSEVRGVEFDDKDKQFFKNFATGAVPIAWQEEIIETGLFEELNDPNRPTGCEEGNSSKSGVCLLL
Particulars: at 0.1 µM.

Assay [10] concerns the target T1, Rhodopsin kinase GRK7 (Homo sapiens). Particulars: at 1 µM.

Molecules are shown by their SMILES.

Sequence of RAC-gamma serine/threonine-protein kinase (Homo sapiens) (Q9Y243 whole entry): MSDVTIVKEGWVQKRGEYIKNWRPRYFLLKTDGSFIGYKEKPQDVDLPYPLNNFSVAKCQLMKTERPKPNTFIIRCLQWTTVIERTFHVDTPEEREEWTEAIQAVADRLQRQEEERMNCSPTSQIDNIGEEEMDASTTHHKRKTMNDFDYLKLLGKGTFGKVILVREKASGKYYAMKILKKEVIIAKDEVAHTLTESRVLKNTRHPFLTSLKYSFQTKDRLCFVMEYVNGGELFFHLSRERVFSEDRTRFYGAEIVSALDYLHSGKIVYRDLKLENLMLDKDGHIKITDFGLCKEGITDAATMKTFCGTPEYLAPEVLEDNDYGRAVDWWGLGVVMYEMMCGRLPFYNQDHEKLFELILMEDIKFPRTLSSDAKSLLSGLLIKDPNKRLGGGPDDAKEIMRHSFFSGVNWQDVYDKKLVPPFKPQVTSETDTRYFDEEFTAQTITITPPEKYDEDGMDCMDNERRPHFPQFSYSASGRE
Sequence of RAC-alpha serine/threonine-protein kinase (Homo sapiens) (P31749 whole entry): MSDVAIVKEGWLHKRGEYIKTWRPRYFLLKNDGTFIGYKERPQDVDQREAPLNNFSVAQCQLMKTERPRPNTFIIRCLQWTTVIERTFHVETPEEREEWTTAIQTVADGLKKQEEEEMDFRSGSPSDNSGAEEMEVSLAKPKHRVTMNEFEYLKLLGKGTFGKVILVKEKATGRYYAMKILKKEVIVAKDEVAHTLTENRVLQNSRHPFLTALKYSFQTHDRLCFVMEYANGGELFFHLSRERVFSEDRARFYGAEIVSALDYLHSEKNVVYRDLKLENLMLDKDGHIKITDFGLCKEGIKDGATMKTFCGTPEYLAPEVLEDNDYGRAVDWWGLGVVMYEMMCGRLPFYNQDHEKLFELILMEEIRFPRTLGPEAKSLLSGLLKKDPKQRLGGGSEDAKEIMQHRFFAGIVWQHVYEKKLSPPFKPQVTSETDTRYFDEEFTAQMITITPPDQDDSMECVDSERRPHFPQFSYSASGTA
Sequence of RAC-beta serine/threonine-protein kinase (Homo sapiens) (P31751 whole entry): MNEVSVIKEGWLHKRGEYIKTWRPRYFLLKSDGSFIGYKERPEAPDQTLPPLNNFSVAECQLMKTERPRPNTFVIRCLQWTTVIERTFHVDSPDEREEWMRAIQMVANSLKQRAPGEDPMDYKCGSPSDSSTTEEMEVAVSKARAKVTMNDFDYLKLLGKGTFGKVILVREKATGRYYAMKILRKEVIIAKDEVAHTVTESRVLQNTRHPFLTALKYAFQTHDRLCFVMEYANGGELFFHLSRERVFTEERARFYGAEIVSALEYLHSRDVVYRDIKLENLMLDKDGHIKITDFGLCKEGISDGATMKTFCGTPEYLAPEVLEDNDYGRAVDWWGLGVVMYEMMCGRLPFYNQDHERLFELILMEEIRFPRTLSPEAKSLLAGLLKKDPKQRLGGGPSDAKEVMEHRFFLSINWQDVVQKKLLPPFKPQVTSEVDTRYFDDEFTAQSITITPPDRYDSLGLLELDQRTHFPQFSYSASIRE
Sequence of G protein-coupled receptor kinase 6 (Homo sapiens) (P43250 whole entry, looked up): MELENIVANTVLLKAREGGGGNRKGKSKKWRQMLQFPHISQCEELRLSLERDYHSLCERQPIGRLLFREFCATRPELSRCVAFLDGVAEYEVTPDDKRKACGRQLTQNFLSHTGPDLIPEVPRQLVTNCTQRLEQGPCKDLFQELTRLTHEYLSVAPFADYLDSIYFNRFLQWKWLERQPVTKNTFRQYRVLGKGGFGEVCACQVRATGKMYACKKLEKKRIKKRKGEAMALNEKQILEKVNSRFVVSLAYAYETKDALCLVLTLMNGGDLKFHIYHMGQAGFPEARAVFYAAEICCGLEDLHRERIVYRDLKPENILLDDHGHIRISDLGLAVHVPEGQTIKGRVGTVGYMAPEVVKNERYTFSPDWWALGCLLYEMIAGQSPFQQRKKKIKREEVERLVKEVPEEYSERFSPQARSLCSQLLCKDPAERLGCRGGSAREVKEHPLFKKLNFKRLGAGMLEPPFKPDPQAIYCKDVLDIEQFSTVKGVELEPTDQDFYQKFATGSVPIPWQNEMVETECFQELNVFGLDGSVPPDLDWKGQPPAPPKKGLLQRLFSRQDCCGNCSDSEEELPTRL

What is called inhibition is the drop in the measured response relative to a control, in per cent. Take `O=C1NC(=O)C(c2ccc(Cl)cc2)=C1Nc1ccc(Cl)c(C(=O)O)c1`: the inhibition in assay [1] was -1.69%; in assay [2], -1.52%; in assay [3], -2.06%; in [4] it was -1.58%; in [5], -1.65%; in [6], -1.06%. Moreover, the inhibition was 2.37% in assay [7], -0.84% in [8], -5.23% in [9] and -4.79% in [10].
For the compound `Nc1ncnc2occ(-c3ccc(NC(=O)Nc4cccc(C(F)(F)F)c4)cc3)c12`, the inhibition in assay [1] amounted to 1.53%; in [2] it was 0.96%; in assay [3], 1.75%; in assay [4], 2.15%; in assay [5], 0.73%; in assay [6], 2.7%. Besides, the inhibition in assay [7] amounted to 2.54%; in [8], 0.47%; in assay [9] it was 8.48%; in assay [10] it was 4.95%.
As for `COc1ccccc1Nc1ncc(-c2ccccc2)o1`, the inhibition in assay [1] was 1.37%; in assay [2], 1.71%; in assay [3], 0.6%; in [4] it was 2.82%; in assay [5], 0.12%; in assay [6], 3.9%. Also, the inhibition in [7] is 2.46%; in assay [8], 3.95%; in assay [9] it was 10.1%; in [10] it was 2.31%.
As for `Cc1nn(C)c2cc(N(C)c3ccnc(Nc4cccc(S(N)(=O)=O)c4)n3)ccc12`, the inhibition is 0.47% in assay [1]; 0.23% in assay [2]; 1.6% in assay [3]; 2.15% in assay [4]; 1.22% in assay [5]; 1.54% in assay [6]. Also, the inhibition is 3.92% in assay [7], 3.28% in assay [8], 2.2% in [9] and 10.5% in assay [10].
For `COc1cc2ncn(-c3cc(OCc4ccccc4Cl)c(C(N)=O)s3)c2cc1OC`, the inhibition is -1.2% in [1]; -0.21% in assay [2]; -0.21% in [3]; 0.92% in assay [4]; 1.15% in assay [5]; -1.17% in assay [6]. For the same compound, the inhibition in assay [7] is 2.37%; in assay [8], 5.7%; in assay [9], -0.82%; in assay [10], 9.44%.
Regarding `Cc1ccc(NC(=O)c2ccnc(N3CCCC3)c2)cc1-c1ccc(C(=O)NCC2CC2)cc1`, the inhibition was -2.27% in assay [1]; -3.57% in [2]; -1.45% in assay [3]; -1.55% in assay [4]; -3.88% in assay [5]; -2.23% in assay [6]. Further, the inhibition in assay [7] was 2.49%; in assay [8], 0.85%; in assay [9], 5.08%; in assay [10] it was 10.4%.
Regarding `CS(=O)(=O)CCNCc1ccc(-c2ccc3ncnc(Nc4ccc(OCc5cccc(F)c5)c(C(F)(F)F)c4)c3c2)o1`, the inhibition in assay [1] is 1.75%; in assay [2], 0.54%; in assay [3], 2.87%; in [4], 0.73%; in assay [5], 2.73%; in [6] it was 2.96%. In addition, the inhibition in [7] turned out to be 9.26%; in assay [8], 5.4%; in assay [9], 3.55%; in [10], 8.92%.
Regarding `O=C1NC(=O)C(c2cccc(Cl)c2)=C1Nc1ccc(O)c(Cl)c1`, the inhibition in assay [1] was 0.39%; in assay [2], 1.25%; in [3], 0.32%; in assay [4], -0.16%; in assay [5], 0.98%; in assay [6], 0.23%. The inhibition in [7] came to 2.15%; in assay [8], 1%; in assay [9], 0.66%; in assay [10], 6.41%.
With `CCn1c(-c2nonc2N)nc2c(C#CC(C)(C)O)nc(OC[C@@H](N)c3ccccc3)cc21`, the inhibition in [1] was found to be 38.2%; in assay [2], 85.2%; in assay [3], 61.2%; in assay [4], 91.1%; in assay [5], 48.4%; in assay [6] it was 87.2%. In addition, the inhibition was -1.09% in [7], -0.69% in [8], -0.18% in [9] and 16.6% in [10].
Turning to `O=C1NC(=O)C(c2ccccc2Cl)=C1Nc1cccc(O)c1`, the inhibition was determined as 0.96% in [1]; 1.06% in [2]; 1.74% in assay [3]; 1.48% in assay [4]; 0.92% in assay [5]; 1.56% in assay [6]. For the same compound, the inhibition in [7] was 1.82%; in assay [8] it was 2.13%; in [9] it was 1.36%; in assay [10] it was -6.28%.
For `Cn1cc(C=C2C(=O)Nc3cccnc32)c2ccccc21`, the inhibition in [1] is 0.73%; in [2], 0.22%; in [3], 1.08%; in [4], 1.6%; in assay [5] it was 1.15%; in assay [6] it was 0.99%. Further, the inhibition in assay [7] is -1.62%; in [8], 6.18%; in assay [9], 3.02%; in assay [10], 10.6%.
As to `CN(C)c1cc2c(Nc3ccc4nc(Cc5ccccc5)[nH]c4c3)ncnc2cn1`, the inhibition in assay [1] came to 1.02%; in assay [2], 0.52%; in assay [3] it was 2.3%; in assay [4], 2.71%; in assay [5] it was 1.37%; in assay [6], 3.27%. The inhibition in [7] came to 2.98%; in [8], 6.85%; in assay [9], 20.5%; in assay [10] it was 22.6%.
As for `COC(=O)Nc1nc2cc(Oc3cccc(NC(=O)Nc4cc(C(F)(F)F)ccc4F)c3)ccc2[nH]1`, the inhibition in assay [1] was 0.52%; in assay [2] it was 0.1%; in assay [3] it was -0.46%; in [4], -0.62%; in assay [5], 0.98%; in assay [6], 1.83%. In addition, the inhibition in [7] was 2.28%; in [8], 0.3%; in [9], -2.92%; in assay [10], 1.74%.
Take `Cc1cc(O)cc(C)c1/C=C/c1cncc(-c2nn[nH]n2)c1`: the inhibition in assay [1] was -2.92%; in [2] it was -4.1%; in assay [3] it was -1.95%; in [4], -2.32%; in assay [5] it was -2.52%; in [6], -2.46%. For the same compound, the inhibition is 1.06% in assay [7], 5.14% in assay [8], 2.35% in assay [9] and 4.65% in assay [10].
Turning to `CC1=C(C(=O)Nc2ccc3[nH]ncc3c2)C(c2ccc3ccccc3c2)CC(=O)N1` (stereo not given), the inhibition in [1] was determined as 0.52%; in assay [2] it was 0.98%; in assay [3] it was 0.74%; in [4] it was 1.1%; in [5] it was 1.23%; in [6], 3.76%. The inhibition in assay [7] was 2.91%; in [8], 13.5%; in [9], 2.64%; in [10] it was 4.56%.
Turning to `CCn1c(-c2nonc2N)nc2c(N3CCCC3)nccc21`, the inhibition in assay [1] was -2.09%; in assay [2], -2.19%; in assay [3] it was -3.12%; in [4], -0.45%; in assay [5], -0.61%; in assay [6], 1.15%. Also, the inhibition in assay [7] was 0.48%; in assay [8], 2.71%; in assay [9], -7.43%; in [10], 0.27%.

The record behind these values is ChEMBL document CHEMBL1961873, “Compounds: GSK PKIS; Assays: Nanosyn kinase panel” (2012).
